Consider 3 molecules from PubChem BioAssay (EPA / NIEHS).

Molecules are shown by their SMILES. Results filed as inconclusive are left out. Calls of active or inactive are those of the source. How the source made its calls, unless noted: active means hit-call score of the fitted dose curve at least 0.9, where 1 is the maximum; inactive means score below 0.9.

For orientation: AC50 means the concentration at which the activity in the assay is half-maximal.

Read-out in assay [1]: Human Leukocyte Antigen - DR isotype (HLADR), HLA-DRA (gene 3122)
In words: BSK_3C_HLADR: BioMAP Diversity Plus: 3C Assay for Human Leukocyte Antigen - DR isotype (HLADR) Biomarker Activity (AID 2283019).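 On outcome: ELISA of cell-surface HLA-DR on HUVEC 24 h after dosing.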 Conditions: primary human endothelial cells (HUVEC); actives raise or lower the signal. In outline:
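Endothelial cells from human umbilical vein are treated with test chemical; after 24 h, HLA-DR levels are measured by ELISA. Data are fitted in both directions using DMSO as the baseline.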

Read-out in assay [2]: Interleukin-8 (IL8), CXCL8 (gene 3576)
Nature of the assay: BSK_3C_IL8: BioMAP Diversity Plus: 3C Assay for Interleukin-8 (IL8) Biomarker Activity (AID 2283020). Particulars: primary human endothelial cells (HUVEC); actives raise or lower the signal. In outline: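 Endothelial primary cells of human umbilical vein origin are dosed with chemical; after 24 h the IL-8 biomarker is measured by ELISA, and concentration–response is fitted in both directions versus DMSO.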

Read-out in assay [3]: Monokine induced gamma interferon (MIG), CXCL9 (gene 4283)
Nature of the assay: BSK_3C_MIG: BioMAP Diversity Plus: 3C Assay for Monokine induced gamma interferon (MIG) Biomarker Activity (AID 2283021). Conditions: primary human endothelial cells (HUVEC); actives raise or lower the signal. An outline of the steps:
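Endothelial primary cells (human umbilical vein) are dosed with test chemical in the 3C system. MIG levels are measured by ELISA at 24 h and fitted in both directions relative to DMSO.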

Assay [4] deals with human Vitamin D Receptor (VDR), VDR (gene 7421) (UniProt P11473). Nature of the assay: ATG_VDR_TRANS: Attagene TRANS-FACTORIAL HepG2 Assay for human Vitamin D Receptor (VDR) (AID 2283022; active means hit-call score of the fitted dose curve at least 0.9, where 1 is the maximum). An outline of the steps: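 Fluorescence of labelled reporter cDNA fragments, resolved by capillary electrophoresis, gives mRNA induction after 24 h treatment of HepG2 cells carrying transfected Gal4-fusion reporter units. Activity is fitted in the positive direction with DMSO as baseline.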

Assay [5] in a line: BSK_3C_SRB: Viability Assessment in the BioMAP Diversity Plus: 3C Assay (AID 2283023).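 Further: fitted both ways against DMSO so a hit may be signal rise or drop.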 Particulars: primary human endothelial cells (HUVEC). In outline: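 Cells were dosed with chemical, cultured 24 h, fixed with 10% TCA, stained with 0.1% SRB and read at 560 nm. Human umbilical vein endothelium was used; DMSO served as negative control and baseline.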
Read-out in assay [6]: Matrix Metallopeptidase 1 (MMP1), MMP1 (gene 4312)
In words: BSK_BE3C_MMP1: BioMAP Diversity Plus: BE3C Assay for Matrix Metallopeptidase 1 (MMP1) Biomarker Activity (AID 2283024). Conditions: primary human bronchial epithelial cells; actives raise or lower the signal. An outline of the steps: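 MMP1 signal, measured by ELISA after a 24 h chemical exposure of human primary bronchial epithelial cells, is analysed with bidirectional fitting using DMSO as negative control.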

A short description of assay [7]: BSK_3C_Vis: BioMAP Diversity Plus: 3C Assay for Morphology Visualization (AID 2283025).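 Further: fitted both ways so gain or loss versus DMSO counts.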 Conditions: primary human endothelial cells (HUVEC). An outline of the steps: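 Morphology read by light microscopy serves as a background control for the multiplexed 3C assay in human umbilical vein endothelial cells, taken 24 h after dosing, with DMSO as the negative control and bidirectional curve fitting.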

Read-out in assay [8]: Pselectin, SELP (gene 6403)
In words: BSK_4H_Pselectin: BioMAP Diversity Plus: 4H Assay for Pselectin Biomarker Activity (AID 2283026). Conditions: primary human endothelial cells (HUVEC); actives raise or lower the signal. In outline:
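Endothelial primary cells (human umbilical vein) are dosed, incubated 24 h, and assayed for surface P-selectin by ELISA; responses in either direction are fitted relative to the DMSO negative control.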

Assay [9] in a line: BSK_4H_SRB: Viability Assessment in the BioMAP Diversity Plus: 4H Assay (AID 2283027).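 Further: cells exposed to compound for 24 h before staining.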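 On AC50: curves fitted both ways versus DMSO so AC50 may be loss or gain.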 Particulars: primary human endothelial cells (HUVEC). In outline:
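HUVEC, 24 h post-dose; 10% TCA fix, 0.1% SRB stain, A560 nm. Total protein = overt cytotoxicity, parallel to biomarker read. Bidirectional fit vs DMSO baseline.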

Assay [10] in a line: BSK_BE3C_SRB: Viability Assessment in the BioMAP Diversity Plus: BE3C Assay (AID 2283028).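 On AC50: fitted both ways so AC50 may mark signal gain or loss versus DMSO.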 Conditions: primary human bronchial epithelial cells. In outline: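 Overt cytotoxicity was assessed as total protein in confluent human primary bronchial epithelial cultures 24 h after chemical addition, using 0.1% sulforhodamine B staining read at 560 nm.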
Read-out in assay [11]: Thrombomodulin, THBD (gene 7056)
In words: BSK_3C_Thrombomodulin: BioMAP Diversity Plus: 3C Assay for Thrombomodulin Biomarker Activity (AID 2283029). Particulars: primary human endothelial cells (HUVEC); actives raise or lower the signal. An outline of the steps:
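Endothelial cells from umbilical vein are dosed with test chemical and incubated 24 h. Thrombomodulin is then quantified by ELISA, with DMSO serving as negative control and activity baseline.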

Read-out in assay [12]: Urokinase-type plasminogen activator receptor (uPAR), PLAUR (gene 5329)
Nature of the assay: BSK_4H_uPAR: BioMAP Diversity Plus: 4H Assay for Urokinase-type plasminogen activator receptor (uPAR) Biomarker Activity (AID 2283030). Particulars: primary human endothelial cells (HUVEC); actives raise or lower the signal. An outline of the steps:
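Chemicals are dosed onto human vascular endothelial primary cells (umbilical vein). After 24 h, uPAR is read by ELISA. Gain or loss of signal is fitted relative to DMSO.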

Read-out in assay [13]: Human Leukocyte Antigen - DR isotype (HLADR), HLA-DRA (gene 3122)
In words: BSK_BE3C_HLADR: BioMAP Diversity Plus: BE3C Assay for Human Leukocyte Antigen - DR isotype (HLADR) Biomarker Activity (AID 2283032). Particulars: primary human bronchial epithelial cells; actives raise or lower the signal. In outline:
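Chemicals are dosed onto BE3C bronchial epithelial cultures of human origin and left 24 h. HLA-DR is then measured by ELISA, and the endpoint is fitted in both directions using DMSO as the activity baseline.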

Read-out in assay [14]: Vascular cell adhesion molecule 1 (VCAM1), VCAM1 (gene 7412)
Nature of the assay: BSK_4H_VCAM1: BioMAP Diversity Plus: 4H Assay for Vascular cell adhesion molecule 1 (VCAM1) Biomarker Activity (AID 2283033).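 Further: cell-surface VCAM-1 protein measured by ELISA.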 Conditions: primary human endothelial cells (HUVEC); actives raise or lower the signal. An outline of the steps: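 Chemicals are added to primary human umbilical vein endothelial cells. After 24 h, VCAM-1 levels are measured by ELISA. Values come from bidirectional fitting referenced to DMSO.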

Read-out in assay [15]: Interferon-gamma inducible Protein 10 (IP10), CXCL10 (gene 3627)
Nature of the assay: BSK_BE3C_IP10: BioMAP Diversity Plus: BE3C Assay for Interferon-gamma inducible Protein 10 (IP10) Biomarker Activity (AID 2283034). Conditions: primary human bronchial epithelial cells; actives raise or lower the signal. In outline: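 IP-10 quantified by ELISA serves as the endpoint. Cells: primary human bronchial epithelium, read 24 h after compound addition. Activity is derived by bidirectional fitting with DMSO as negative control.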

Read-out in assay [16]: Transforming growth factor beta 1 (TGFb1), TGFB1 (gene 7040)
In words: BSK_BE3C_TGFb1: BioMAP Diversity Plus: BE3C Assay for Transforming growth factor beta 1 (TGFb1) Biomarker Activity (AID 2283036;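 further: TGF-b1 protein level measured by ELISA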). Conditions: primary human bronchial epithelial cells; actives raise or lower the signal. In outline: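 Bronchial epithelial primary cells are treated with test chemical, then TGF-b1 is quantified by ELISA after 24 hours. Values derive from bidirectional fitting against DMSO, with cytotoxicity checked by SRB staining in parallel cultures.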

Read-out in assay [17]: Plasminogen activator inhibitor-1 (PAI1), SERPINE1 (gene 5054)
In words: BSK_BE3C_PAI1: BioMAP Diversity Plus: BE3C Assay for Plasminogen activator inhibitor-1 (PAI1) Biomarker Activity (AID 2283037). Conditions: primary human bronchial epithelial cells; actives raise or lower the signal. In outline:
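Values derive from bidirectional fitting against DMSO baseline of PAI-1 levels, measured by ELISA in human bronchial epithelial cells 24 h after compound addition.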

Read-out in assay [18]: urokinase plasminogen activator (uPA), PLAU (gene 5328)
In words: BSK_BE3C_uPA: BioMAP Diversity Plus: BE3C Assay for urokinase plasminogen activator (uPA) Biomarker Activity (AID 2283038).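 Further: uPA protein level quantified by ELISA in cell cultures; uPA read one day after compound addition.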 Conditions: primary human bronchial epithelial cells; actives raise or lower the signal. In outline:
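Measured by ELISA: uPA from human primary bronchial epithelial cells 24 h after chemical treatment. Values derive from bidirectional curve fitting with DMSO serving as negative control. Total protein by SRB staining in parallel wells flagged overt cytotoxicity.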

Read-out in assay [19]: Vascular endothelial growth factor receptor 2 (Homo sapiens) (UniProt P35968)
Nature of the assay: BSK_4H_VEGFRII: BioMAP Diversity Plus: 4H Assay for Vascular endothelial growth factor receptor 2 (VEGFR2) Biomarker Activity (AID 2283031). Conditions: primary human endothelial cells (HUVEC); actives raise or lower the signal. An outline of the steps:
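VEGFRII levels on human vascular endothelial primary cells were determined by ELISA at 24 hours post-dosing, with gain- or loss-of-signal fitted against DMSO controls.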

Read-out in assay [20]: Monokine induced gamma interferon (MIG), CXCL9 (gene 4283)
In words: BSK_BE3C_MIG: BioMAP Diversity Plus: BE3C Assay for Monokine induced gamma interferon (MIG) Biomarker Activity (AID 2283035).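 Further: MIG protein measured by ELISA in BE3C cultures after 24 h of dosing.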 Conditions: primary human bronchial epithelial cells; actives raise or lower the signal. An outline of the steps: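 Dose cells (human primary bronchial epithelial), incubate 24 h, quantify MIG by ELISA, then fit concentration–response in both directions relative to DMSO control.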

Chain of human Vitamin D Receptor (VDR), VDR (gene 7421) (P11473 whole entry, looked up, the tested form may be a part): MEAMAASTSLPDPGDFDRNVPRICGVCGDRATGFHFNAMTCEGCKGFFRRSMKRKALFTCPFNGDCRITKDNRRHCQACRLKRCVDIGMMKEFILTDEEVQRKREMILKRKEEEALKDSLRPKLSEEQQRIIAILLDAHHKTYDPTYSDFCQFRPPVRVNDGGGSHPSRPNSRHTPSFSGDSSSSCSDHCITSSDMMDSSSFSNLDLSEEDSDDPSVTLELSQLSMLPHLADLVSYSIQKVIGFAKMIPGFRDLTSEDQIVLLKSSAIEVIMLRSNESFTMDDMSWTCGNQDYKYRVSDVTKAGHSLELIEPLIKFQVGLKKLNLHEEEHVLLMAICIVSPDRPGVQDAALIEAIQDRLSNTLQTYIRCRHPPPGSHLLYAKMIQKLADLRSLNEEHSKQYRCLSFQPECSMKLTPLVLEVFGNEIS

In the case of `CCCCCOC(=O)COc1cc(N2C(=O)C3=C(CCCC3)C2=O)c(F)cc1Cl`, the AC50 in assay [1] was 19.2 µM (active). Also, the outcome in [2], in [3], in assay [4], in assay [5], in [6] and in assay [7] was inactive. Besides, the outcome in assay [8], in assay [9], in assay [10], in [11], in assay [12] and in assay [13] was inactive. Further, the result in assay [14], in [15], in assay [16], in assay [17] and in assay [18] was inactive.

For `C#CCOC(=O)[C@@H](C)Oc1ccc(Oc2ncc(Cl)cc2F)cc1`, the outcome in assay [1], in [2], in [3], in assay [4], in [5] and in [6] was inactive. Moreover, the outcome in assay [7], in [8], in assay [9], in assay [10], in assay [11] and in assay [19] was inactive. In addition, the outcome in assay [13], in [14], in assay [15] and in [16] was inactive.

With `Cc1nn(C)c(Oc2ccccc2)c1C=NOCc1ccc(C(=O)OC(C)(C)C)cc1`, the AC50 in assay [1] was 3.97 µM (active); in [2], 9.81 µM (active); in assay [5], 9.91 µM (active); in assay [6], 4.59 µM (active); in assay [7], 15.2 µM (active); in [8], 12.9 µM (active). Also, the AC50 was 16.3 µM (active) in [9]; 12 µM (active) in assay [10]; 5.41 µM (active) in assay [11]; 0.814 µM (active) in [13]; 11.7 µM (active) in assay [15]. Besides, the outcome in assay [3], in [4], in [19], in assay [14], in assay [20] and in assay [16] was inactive.
